About 83,000 compounds went through this panel and 20% of them were active in at least one assay; those are over-represented in the sample as a whole.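 The test compound was applied at a single concentration to cells in 96-well plates for 48 hours, and percent growth was recorded.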 Unmarked numbers belong to inactive results. Activity calls are given as the source filed them. The calls were made as follows: active = growth percent below 10; inactive = the rest.
How the values were obtained:
Experiment in all cases: NCI-60 one-dose screen, 48 h (100 = growth as untreated, 0 = no growth, -100 = all killed)
Conditions in all cases: 10 µM unless noted
HT29 colon = system: HT29 colon
SNB-75 CNS = system: SNB-75 CNS
SNB-19 CNS = system: SNB-19 CNS
PC-3 prostate = system: PC-3 prostate
SK-MEL-5 melanoma = system: SK-MEL-5 melanoma
UACC-62 melanoma = system: UACC-62 melanoma
LOX IMVI melanoma = system: LOX IMVI melanoma
SK-MEL-28 melanoma = system: SK-MEL-28 melanoma
SK-MEL-2 melanoma = system: SK-MEL-2 melanoma
EKVX NSCLC = system: EKVX NSCLC
SN12C renal = system: SN12C renal
UO-31 renal = system: UO-31 renal
TK-10 renal = system: TK-10 renal
ACHN renal = system: ACHN renal
CAKI-1 renal = system: CAKI-1 renal
A498 renal = system: A498 renal
CCRF-CEM leukemia = system: CCRF-CEM leukemia
MOLT-4 leukemia = system: MOLT-4 leukemia
SR leukemia = system: SR leukemia

Structure (SMILES) | growth (HT29 colon) | growth (SNB-75 CNS) | growth (SNB-19 CNS) [%] | growth (PC-3 prostate) | growth (SK-MEL-5 melanoma) | growth (UACC-62 melanoma) | growth (LOX IMVI melanoma) | growth (SK-MEL-28 melanoma) [%] | growth (SK-MEL-2 melanoma) | growth (EKVX NSCLC) | growth (SN12C renal) [%] | growth (UO-31 renal) | growth (TK-10 renal) | growth (ACHN renal) | growth (CAKI-1 renal) | growth (A498 renal) [%] | growth (CCRF-CEM leukemia) | growth (MOLT-4 leukemia) | growth (SR leukemia)
O=C(C(Br)Br)C(Br)C(Br)c1ccccc1 (configuration not stated) | -5.3% (active) | 115% | 112 | 101% | 99.3% | 95.2% | 53.3% | 106 | 117% | 117% | 93.7 | 17.8% | 27.7% | 6.67% (active) | 72.7% | 101 | 14.8% | 27.7% | –
Cn1c(=O)c2c(nc(Br)n2CCC(=O)Nc2ccc(F)cc2)n(C)c1=O | 96.3% | 89.1% | 103 | 95.9% | 111% | – | 89.9% | 112 | 100% | 108% | 106 | 78.3% | 103% | 102% | 93.7% | 98.2 | 99.5% | 95.9% | 107%
CC(C)C/C(=N\NC(=O)c1ccncc1)c1cc(Cl)ccc1O | 31.1% | 44.7% | 31.3 | 22.4% | 0.654% (active) | 6.43% (active) | 3.98% (active) | 40.5 | 7.55% (active) | 25.7% | 26.3 | 10.9% | 15.4% | 13.3% | 3.32% (active) | 49.5 | 7.99% (active) | – | –
Clc1ccc(-n2cnc3c(Cl)ncnc32)cc1Cl | 74.8% | 99.5% | 91.5 | 110% | 103% | 85.4% | 36.6% | 64.1 | 89.7% | 88.5% | 100 | 114% | 89.3% | 95.7% | 28.4% | – | – | 82.6% | –
c1ccc(-n2nnnc2-c2cccc3ccccc23)cc1 | -1.01% (active) | -7.18% (active) | 36.7 | 5.09% (active) | 22.2% | 31.6% | 18.6% | 56.5 | 23.8% | 54.1% | 39.9 | 28.7% | 13.8% | 52.9% | 21.8% | 32.6 | 9.58% (active) | 29.8% | 20.5%
O=[N+]([O-])c1ccc(N/N=C\c2ccccc2[N+](=O)[O-])nc1 | 104% | 103% | 99.4 | 99.7% | 105% | 96.7% | 105% | 110 | 95.6% | 101% | 103 | 97.8% | 116% | 102% | 83% | 83.4 | 97.8% | 93.5% | –
CCCCOc1ccc(C(C)(C)c2ccc(OCCCC)cc2)cc1 | 102% | 97.6% | 108 | 99.9% | 111% | 106% | 101% | 107 | 96.9% | 143% | 100 | 80.5% | – | 109% | – | 126 | 97.7% | 99.7% | 92.6%
COc1ccc(/C=N/NC(=O)c2ccc(S(C)(=O)=O)cc2)cc1OC | 97.9% | 85.9% | 97.3 | 88.5% | 97.9% | 92.7% | 102% | 109 | – | 103% | 98.3 | 90.8% | – | 102% | 89% | 94.6 | 103% | 65.9% | 92.5%
CC(C)COCC(CN(Cc1ccccc1)c1ccccc1)N1CCCC1 (configuration not stated) | -24.5% (active) | 72.5% | 79.1 | 41.9% | 51.4% | 81.1% | 47.5% | 84.9 | – | 54% | – | 37% | 29.9% | – | 57.1% | 83.3 | 41.7% | 28.8% | 51.8%
O=C(O)c1ccc(NC(=O)c2ccc(Nc3ccnc(C(F)(F)F)c3)cc2)cc1 | 109% | 98.7% | 99.7 | 99.4% | 101% | 107% | – | 106 | – | – | 104 | 84.5% | 105% | 98.9% | 108% | 105 | 120% | 94.5% | 90%
COc1ccc(C(=O)Nc2nc(-c3ccc(Cl)cc3)cs2)cc1 | 114% | 98.7% | 104 | 98.3% | 98.9% | 102% | – | 101 | – | – | 101 | 89.4% | 122% | 94.4% | 96.7% | 91.5 | 104% | 97.9% | 105%
CN(C)c1cccc2c(S(=O)(=O)N[C@H]3CC[C@H]4[C@@H]5CCc6cc(O)ccc6[C@H]5CC[C@]34C)cccc12 | 2.71% (active) | 40.4% | 62.5 | 16.1% | 41.5% | 49.9% | – | 54.7 | – | – | 25.4 | 10.7% | 51.1% | 30.8% | 15.5% | 49 | – | 17.3% | -16.1% (active)
ClC1=C(Cl)C(Cl)=C(Cl)C1=Cc1ccc(Cl)cc1 | -30.1% (active) | 97.5% | 76.4 | -36.1% (active) | 100% | 58.6% | -85.5% (active) | 116 | – | -22.6% (active) | 47.2 | -56.9% (active) | 8.54% (active) | 29% | -63.5% (active) | 27.2 | – | 0.492% (active) | -14.1% (active)
C[C@]12CC[C@@H]3c4ccc(O)c([N+](=O)[O-])c4CC[C@H]3[C@@H]1CC[C@@H]2NS(=O)(=O)c1ccc(C(F)(F)F)cc1 | 48% | 40.5% | 48.7 | 24.2% | 20.4% | 36.1% | – | 43.5 | – | – | 17.8 | -90.1% (active) | 46.5% | 3% (active) | – | 46.3 | 18.3% | 3.51% (active) | –
CC1CC(C)/C(=N/NC(N)=O)C(C(O)CC2CCC(=O)NC2=O)C1 (configuration not stated) | 35.8% | 57.7% | 31.4 | 40.6% | 31.7% | 46.3% | 27.3% | 37 | – | 33.6% | 18.9 | – | 53.9% | – | 35.5% | 71.1 | 15.6% | 23% | 48.5%
C[C@]12CC[C@@H]3c4ccc(O)c([N+](=O)[O-])c4CC[C@H]3[C@@H]1CC[C@@H]2NS(=O)(=O)c1cccc(Br)c1 | 68.1% | 47.2% | 50.6 | 15.9% | 25.6% | 35.4% | – | 49.6 | – | – | 21.4 | 3.61% (active) | 42.8% | 24.4% | 17.8% | 54.2 | – | 18.2% | -12.1% (active)
O=c1ccn(C2CCCO2)c(=O)[nH]1 (configuration not stated) | 98.3% | 91.9% | 109 | 105% | 111% | 109% | 107% | 108 | 124% | 107% | 109 | 95.4% | 120% | 98.7% | 110% | – | 97% | 97.7% | 114%
S=C(Nc1ccc(C2=NCCN2)cc1)Nc1ccc(C2=NCCN2)cc1 | 101% | 110% | 105 | 100% | 96.6% | 107% | 96.7% | 110 | 111% | 91.9% | 98.9 | 83.4% | 100% | 99.2% | 93.9% | 101 | 104% | 93.6% | 90.4%

— PubChem BioAssay (NCI)
